Experimental data as given in the supplement of paper PMC8728848.
This is one part of a sample in which the strongest signals are shown more often than they occur.

What was measured:
Assay in all cases: glycan array binding signal (z-score within array); higher = stronger binding
Settings in all cases: glycan notation: IUPAC condensed, linker removed
[1] = biological target: Fuc(a1-2)Gal(b1-3)GalNAc(b1-4)[Neu5Ac(a2-3)]Gal(b1-4)Glc
Summary of the method: (§1)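 Negative Z-scores can be read as non-binding. The Z-score is calculated within each array and then averaged across arrays of one protein sequence at different concentrations or buffers and across linkers. Arrays, 3228 in all, were curated from the Consortium for Functional Glycomics database and kept only where the protein sequence was available.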

[2] = biological target: Fuc(a1-2)Gal(b1-3)GlcNAc6S
Summary of the method: as §1

[3] = biological target: Fuc(a1-2)[Gal(a1-3)]Gal(b1-3)GlcNAc
Summary of the method: as §1

[4] = biological target: Fuc(a1-2)[Gal(a1-3)]Gal(b1-3)GlcNAc(b1-2)Man(a1-3)[Fuc(a1-2)[Gal(a1-3)]Gal(b1-3)GlcNAc(b1-2)Man(a1-6)]Man(b1-4)GlcNAc(b1-4)[Fuc(a1-6)]GlcNAc
Summary of the method: as §1

[5] = biological target: Fuc(a1-2)[GalNAc(a1-3)]Gal(b1-3)GlcNAc(b1-6)GalNAc
Summary of the method: as §1

[6] = biological target: Fuc(a1-2)[GalNAc(a1-3)]Gal(b1-4)Glc
Summary of the method: as §1

[7] = biological target: Fuc(a1-3)[Gal(b1-4)]GlcNAc(b1-6)[Gal(b1-3)GlcNAc(b1-3)]Gal(b1-4)Glc
Summary of the method: as §1

[8] = biological target: Fuc(a1-3)[Gal3S(b1-4)]Glc
Summary of the method: as §1

Fuc(a1-4)GlcNAc = biological target: Fuc(a1-4)GlcNAc
Summary of the method: as §1

Gal(a1-3)Gal(b1-3)GlcNAc = biological target: Gal(a1-3)Gal(b1-3)GlcNAc
Summary of the method: as §1

[9] = biological target: Gal(a1-3)Gal(b1-3)[Fuc(a1-4)]GlcNAc(b1-2)Man(a1-3)[Gal(a1-3)Gal(b1-3)[Fuc(a1-4)]GlcNAc(b1-2)Man(a1-6)]Man(b1-4)GlcNAc(b1-4)GlcNAc
Summary of the method: as §1

[10] = biological target: Gal(a1-3)Gal(b1-4)[Fuc(a1-3)]GlcNAc
Summary of the method: as §1

[11] = biological target: Gal(a1-3)Gal(b1-4)[Fuc(a1-3)]GlcNAc(b1-2)Man(a1-3)[Gal(a1-3)Gal(b1-4)[Fuc(a1-3)]GlcNAc(b1-2)Man(a1-6)]Man(b1-4)GlcNAc(b1-4)GlcNAc
Summary of the method: as §1

[12] = biological target: Gal(b1-3)[Fuc(a1-4)]GlcNAc(b1-2)Man(a1-3)[Gal(b1-3)[Fuc(a1-4)]GlcNAc(b1-2)Man(a1-6)]Man(b1-4)GlcNAc(b1-4)[Fuc(a1-6)]GlcNAc
Summary of the method: as §1

[13] = biological target: Gal(b1-4)GlcNAc(b1-2)Man(a1-6)Man(b1-4)GlcNAc(b1-4)GlcNAc
Summary of the method: as §1

[14] = biological target: Gal(b1-4)GlcNAc(b1-3)Gal(b1-4)GlcNAc
Summary of the method: as §1

[15] = biological target: Gal(b1-4)GlcNAc(b1-3)Gal(b1-4)GlcNAc(b1-2)[Gal(b1-4)GlcNAc(b1-3)Gal(b1-4)GlcNAc(b1-6)]Man(a1-6)[Gal(b1-4)GlcNAc(b1-3)Gal(b1-4)GlcNAc(b1-2)Man(a1-3)]Man(b1-4)GlcNAc(b1-4)[Fuc(a1-6)]GlcNAc
Summary of the method: as §1

[16] = biological target: Gal(b1-4)GlcNAc(b1-3)Gal(b1-4)GlcNAc(b1-3)Gal(b1-4)GlcNAc(b1-3)Gal(b1-4)GlcNAc(b1-3)Gal(b1-4)GlcNAc(b1-2)[Gal(b1-4)GlcNAc(b1-3)Gal(b1-4)GlcNAc(b1-3)Gal(b1-4)GlcNAc(b1-3)Gal(b1-4)GlcNAc(b1-3)Gal(b1-4)GlcNAc(b1-6)]Man(a1-6)[Gal(b1-4)GlcNAc(b1-3)Gal(b1-4)GlcNAc(b1-3)Gal(b1-4)GlcNAc(b1-3)Gal(b1-4)GlcNAc(b1-3)Gal(b1-4)GlcNAc(b1-2)Man(a1-3)]Man(b1-4)GlcNAc(b1-4)[Fuc(a1-6)]GlcNAc
Summary of the method: as §1

[17] = biological target: Gal(b1-4)GlcNAc(b1-6)Gal(b1-4)GlcNAc
Summary of the method: as §1

[18] = biological target: Gal3S(b1-4)[Fuc(a1-3)]Glc6S
Summary of the method: as §1

GalNAc(a1-3)Gal = biological target: GalNAc(a1-3)Gal
Summary of the method: as §1

[19] = biological target: GalNAc(a1-3)GalNAc(b1-3)Gal(a1-4)Gal(b1-4)GlcNAc
Summary of the method: as §1

[20] = biological target: GalNAc(b1-4)GlcNAc(b1-2)Man
Summary of the method: as §1

[21] = biological target: GalNAc(b1-4)GlcNAc(b1-2)Man(a1-3)[GalNAc(b1-4)GlcNAc(b1-2)Man(a1-6)]Man(b1-4)GlcNAc(b1-4)GlcNAc
Summary of the method: as §1

[22] = biological target: Glc(a1-4)Glc(a1-4)Glc(a1-4)Glc
Summary of the method: as §1

[23] = biological target: GlcNAc(a1-4)Gal(b1-4)GlcNAc
Summary of the method: as §1

[24] = biological target: GlcNAc(a1-4)Gal(b1-4)GlcNAc(b1-3)Gal(b1-4)[Fuc(a1-3)]GlcNAc(b1-3)Gal(b1-4)[Fuc(a1-3)]GlcNAc
Summary of the method: as §1

[25] = biological target: GlcNAc(b1-2)Man(a1-3)[GlcNAc(b1-2)Man(a1-6)]Man(b1-4)GlcNAc(b1-4)GlcNAc
Summary of the method: as §1

B1: LF82 (Escherichia coli) (protein)
chain: ADWGPCRTASGDPFIFVTSFTKNIQNPTDNVTGQTYPDFYQWALGDKYSGVCECPSPNPTEARPTLYKTESTLAAGHNSTYFKITNNLEVSTRVYIANVGNVQVPFINKSNSQPGRECDQPTFGWTTGSKGQLSLYIAKPFVGEQNIPQTIIVSVFGTKKENVYSSVPISQVLLSGKVTVTQGCELAAGTSLDIDFGEYQAHDFKGRTGQPPQNVQKIQKELTFNCTNISDGVHIYLSLEGTPNAAYPSAISLGNADVGAVIEDGKGNILKPNDSNSLLEMNPGSLYEYVKRKVTTTITAYPVSTTGKLPAAGDYSGVATMHVELDGGGGGGGGGGATTDLGAKGTLKFSLKISQGHHHHHH
glycan array binding signal (z-score) [1]: 3.03 | glycan array binding signal (z-score) [2]: 2.87 | glycan array binding signal (z-score) [3]: -0.338 | glycan array binding signal (z-score) [4]: 3.84 | glycan array binding signal (z-score) [5]: 1.19 | glycan array binding signal (z-score) [6]: -0.933 | glycan array binding signal (z-score) [7]: -1.03 | glycan array binding signal (z-score) [8]: 0.085 | glycan array binding signal (z-score) (Fuc(a1-4)GlcNAc): -0.348 | glycan array binding signal (z-score) (Gal(a1-3)Gal(b1-3)GlcNAc): -0.354 | glycan array binding signal (z-score) [9]: 0.456 | glycan array binding signal (z-score) [10]: -1.48 | glycan array binding signal (z-score) [11]: 1.79 | glycan array binding signal (z-score) [12]: 0.378 | glycan array binding signal (z-score) [13]: 4.95 | glycan array binding signal (z-score) [14]: -1.12 | glycan array binding signal (z-score) [15]: 2.68 | glycan array binding signal (z-score) [16]: 3.2 | glycan array binding signal (z-score) [17]: -0.202 | glycan array binding signal (z-score) [18]: -0.55 | glycan array binding signal (z-score) (GalNAc(a1-3)Gal): -0.316 | glycan array binding signal (z-score) [19]: -0.744 | glycan array binding signal (z-score) [20]: 0.518 | glycan array binding signal (z-score) [21]: -0.272 | glycan array binding signal (z-score) [22]: 1.21 | glycan array binding signal (z-score) [23]: 2.49 | glycan array binding signal (z-score) [24]: 3.63 | glycan array binding signal (z-score) [25]: -0.657
